Test results as given in PubChem BioAssay (NCATS).
Values joined by “and” are separate entries in the source; they are usually repeats but may differ in a detail not shown here. Equal entries are not always repeated. Results filed as inconclusive are left out. Active and inactive are the calls of the source. Unless noted, calls follow the shape of the dose curve; as a rule, active = well fitted curve in the direction sought with a large enough effect; inconclusive = small, poorly fitted or top-dose-only effect, or another doubt; inactive = no such curve, though single readings can be large; an effect the other way counts as inactive or inconclusive.

Assays:
[1] = Confirmation and Secondary Assay for Modulators of Hemoglobin Beta Chain Splicing at IVS2 654 locus (AID 910);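 also: HeLa cells stably carrying EGFP split by mutant beta-globin IVS2-654 intron; % of control where 0% means no effect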
Summary of the method: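 HeLa cells stably expressing EGFP interrupted by β-globin IVS2-654 intron, seeded overnight in Opti-MEM/2% FCS, then treated 2 days at 37 °C. Restored splicing read as total peak GFP intensity per well by laser scanning cytometry (488 nm excitation, 500–520 nm emission); 500 nM antisense PNA as control.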

[2] = qHTS Assay for Identification of Small Molecule Agonists for Thrombopoietin (TPO) Signaling Pathway (AID 917); also: % is scaled to controls: 0 for no effect and ±100 for the full control effect
Summary of the method: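 Activators of TPO signaling were sought in murine Ba/F3 cells transfected with the human receptor, using a luciferase gene driven by the Glycoprotein IIb promoter; 24-hr compound exposure at 37 C alongside 26 pM TPO, in IL-3-free medium.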

[3] = Confirmation and Secondary Assay for Modulators of Hemoglobin Beta Chain Splicing at IVS2 705 locus (AID 930);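 also: HeLa cells stably expressing the EGFP-705 splicing reporter; series mostly up to about 46 µM; % of control where 0% means no effect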
Summary of the method: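 HeLa cells stably carrying EGFP interrupted by mutant beta-globin IVS2-705 intron (CMV-driven) were seeded at 500 cells/well, treated next day with compound for 2 days at 37C; corrected splicing restores EGFP, read as total peak GFP intensity per well.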

[4] = molecular target: Pyruvate kinase (Leishmania mexicana) (UniProt Q27686); test: qHTS Validation Assay for Inhibitors of Leishmania Mexicana Pyruvate Kinase (AID 945);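 also: 0% = DMSO only neutral control wells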
Summary of the method: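 LmPYK E451W 0.2 nM; 0.5 mM PEP, 0.1 mM ADP, 7 mM MgCl2, 50 mM KCl, imidazole pH 7.2, 0.01% Tween 20, 0.05% BSA; 1 h RT; PKLight luminescence; DMSO-normalized.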

[5] = molecular target: Pyruvate kinase PKM (Homo sapiens) (UniProt P14618); test: qHTS Assay for Activators of Human Muscle Pyruvate Kinase (AID 954; active = well fitted curve in the direction sought with a large enough effect, not every such curve was filed as active;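 also: 0% = uninhibited enzyme and -100% = no enzyme or full thiadiazolimine inhibition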)
Summary of the method: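 Luminescence from a luciferase ATP-detection/stop reagent reported PKM2 activity. Reactions contained 0.1 nM purified human enzyme, 0.5 mM PEP, 0.1 mM ADP and 7 mM MgCl2 at pH 7.2, run 1 h at RT.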

[6] = qHTS Assay for Identification of Small Molecule Agonists for Hypoxia Response Element Signaling Pathway (AID 914; active = well fitted activation curve with a large enough effect in the signal ratio, with a control signal flat, not every such curve was filed as active; the % refers to the signal ratio; also: % of control where 0% means no effect); conditions: ME-180 HRE-bla reporter, beta-lactamase ratio, CoCl2, 17 h; stronger effect = higher value
Summary of the method: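 ME-180 cells carrying an HRE-driven beta-lactamase reporter were treated with compounds in a titration series plus an EC50 level of CoCl2 for 17 h at 37 degrees Celsius; CCF4 readout as the 460nm/530nm ratio gave AC50 values.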

[7] = Cell Viability - LYMP2-001 (AID 921);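 also: series mostly up to about 92 µM; cells exposed to compound for 24 h at 37 °C; 0% = DMSO only and full inhibition = tetraoctylammonium bromide control wells; nearly all actives have a fitted effect of over 70% in size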
Summary of the method: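 CellTiter-Glo luminescence (intracellular ATP) after 24 hr compound exposure at 37 C, 2500 lymphoblastoid cells/well in complete medium. AC50 fitted with standard Hill equation; tetraoctylammonium bromide positive control.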

[8] = MultiTox-Fluor Cytotoxicity Assay - LYMP1-001 - Dead Cells (AID 946);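 also: cells exposed to compound for 16 h; 0% = DMSO and 100% = tetraoctylammonium bromide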
Summary of the method: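 AC50 from Hill fit of concentration-response; data normalized to DMSO (basal) and 15 uM tetraoctylammonium bromide (100%). LYMP1-001 lymphoblastoid cells, 2500/well, 16 hr compound at 37 C; dead-cell protease fluorescence, Ex/Em 485/520.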

[9] = MultiTox-Fluor Cytotoxicity Assay - LYMP1-001 - Live Cells (AID 947);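 also: 0% = DMSO only and full inhibition = tetraoctylammonium bromide control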
[10] = Cell Viability - LYMP1-002 - Assay at 16 hr (AID 948);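 also: 0% = DMSO alone and full effect = 92 µM tetraoctylammonium bromide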
Summary of the method: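 LYMP1-002 human lymphoblastoid cells, 2500/well; 5 hr 37 C; cpd 16 hr 37 C; CellTiter-Glo 30 min RT; luminescence (ATP). Concentration-response, Hill-fit AC50. Pos ctrl tetraoctylammonium bromide.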

[11] = MultiTox-Fluor Cytotoxicity Assay - LYMP1-002 - Live Cells (AID 955);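 also: cells exposed to compound for 16 hours; % is scaled to controls: 0 for no effect and ±100 for the full control effect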
Summary of the method: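 Human lymphoblastoid LYMP1-002 cells, 2500/well, treated 16 h at 37 C in complete medium. Live-cell protease activity via GF-AFC fluorescence (Ex/Em 405/510) after 60 min reagent incubation; AC50 from Hill fits.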

[12] = MultiTox-Fluor Cytotoxicity Assay - LYMP1-002 - Dead Cells (AID 960);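 also: cells exposed to compound for 16 h at 37 °C; 0% = DMSO and 100% = tetraoctylammonium bromide; nearly all actives have a fitted effect of over 60% in size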
Summary of the method: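 Human lymphoblastoid LYMP1-002 cells, 2500/well, treated 16 h at 37 C; dead-cell protease cleavage of bis-AAF-R110 read by fluorescence (485/520); normalized to DMSO and 15 uM tetraoctylammonium bromide; AC50 from Hill fit.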

[13] = MultiTox-Fluor Cytotoxicity Assay - LYMP1-003 - Dead Cells (AID 961);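 also: cells exposed to compound for 16 h at 37 °C; 0% = DMSO and 100% = tetraoctylammonium bromide; nearly all actives have a fitted effect of over 70% in size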
Summary of the method: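 Human lymphoblastoid LYMP1-003 cells (2500/well) were treated with compounds for 16 hr at 37 C in complete medium. Dead-cell protease release was read by bis-AAF-R110 fluorescence (Ex/Em 485/520). AC50 came from Hill fits, normalized to DMSO and 15 uM tetraoctylammonium bromide.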

[14] = MultiTox-Fluor Cytotoxicity Assay - LYMP1-003 - Live Cells (AID 962);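 also: cells exposed to compound for 16 hours at 37 °C; 0% = DMSO only and full loss = 92 µM tetraoctylammonium bromide; cytotoxic hits lower the live-cell protease signal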
Summary of the method: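 LYMP1-003 lymphoblastoid cells, 2500/well in complete medium, treated 16 h at 37 C; live-cell protease cleavage of GF-AFC read by fluorescence (Ex/Em 405/510) after 60 min reagent; AC50 from Hill fits of concentration-response.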

[15] = Cell Viability - LYMP1-003 - Assay at 24 hr (AID 963);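 also: plate controls were DMSO only for no effect and tetraoctylammonium bromide positive control for full effect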
Summary of the method: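 Human lymphoblastoid LYMP1-003 cells, 2500/well, treated 24 h at 37 C in complete medium. Viability read as intracellular ATP by CellTiter-Glo luminescence after 30 min at room temperature; AC50 from Hill-equation fits of qHTS concentration-response.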

[16] = molecular target: Muscarinic acetylcholine receptor M1 (Rattus norvegicus) (UniProt P08482); test: qHTS Assay for Antagonists of Acetylcholine Muscarinic M1 Receptor: Kinetic Measurement of Intracellular Calcium Response (AID 943); also: series mostly up to about 35 µM; nearly all actives have a fitted effect of over 75% in size
Summary of the method: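 CHO cells expressing rat M1 receptor, Fluo-4 loaded, preincubated 10 min with compound, then stimulated with EC80 carbachol (100 nM final). Kinetic calcium fluorescence over 4 min; response taken as peak over basal signal.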

[17] = molecular target: Muscarinic acetylcholine receptor M1 (Rattus norvegicus) (UniProt P08482); test: qHTS Assay for Antagonists of Acetylcholine Muscarinic M1 Receptor: Measurement of IP-One Response (AID 944); also: nearly all actives have a fitted effect of over 75% in size
Summary of the method: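 CHO cells stably expressing rat M1, pretreated 10 min with compound, then stimulated 30 min with carbachol at EC80 (200 nM) in LiCl-containing buffer pH 7.4; IP1 accumulation read by HTRF competition (665/620 nm).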

Muscarinic acetylcholine receptor M1 (Rattus norvegicus), sequence (P08482 whole entry, looked up): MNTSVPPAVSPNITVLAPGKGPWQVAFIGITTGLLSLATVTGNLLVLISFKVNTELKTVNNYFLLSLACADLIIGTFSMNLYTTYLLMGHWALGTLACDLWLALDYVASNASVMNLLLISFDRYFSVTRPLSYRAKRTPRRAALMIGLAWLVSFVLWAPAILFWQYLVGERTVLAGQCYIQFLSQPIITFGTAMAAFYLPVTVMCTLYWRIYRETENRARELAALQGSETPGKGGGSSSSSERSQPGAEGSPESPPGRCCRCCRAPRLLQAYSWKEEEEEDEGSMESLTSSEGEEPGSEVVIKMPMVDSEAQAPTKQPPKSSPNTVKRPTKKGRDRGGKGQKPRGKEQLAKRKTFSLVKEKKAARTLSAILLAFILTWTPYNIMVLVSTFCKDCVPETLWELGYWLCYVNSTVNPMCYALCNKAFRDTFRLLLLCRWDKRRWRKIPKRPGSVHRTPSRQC
Pyruvate kinase PKM (Homo sapiens), sequence (P14618 whole entry, looked up): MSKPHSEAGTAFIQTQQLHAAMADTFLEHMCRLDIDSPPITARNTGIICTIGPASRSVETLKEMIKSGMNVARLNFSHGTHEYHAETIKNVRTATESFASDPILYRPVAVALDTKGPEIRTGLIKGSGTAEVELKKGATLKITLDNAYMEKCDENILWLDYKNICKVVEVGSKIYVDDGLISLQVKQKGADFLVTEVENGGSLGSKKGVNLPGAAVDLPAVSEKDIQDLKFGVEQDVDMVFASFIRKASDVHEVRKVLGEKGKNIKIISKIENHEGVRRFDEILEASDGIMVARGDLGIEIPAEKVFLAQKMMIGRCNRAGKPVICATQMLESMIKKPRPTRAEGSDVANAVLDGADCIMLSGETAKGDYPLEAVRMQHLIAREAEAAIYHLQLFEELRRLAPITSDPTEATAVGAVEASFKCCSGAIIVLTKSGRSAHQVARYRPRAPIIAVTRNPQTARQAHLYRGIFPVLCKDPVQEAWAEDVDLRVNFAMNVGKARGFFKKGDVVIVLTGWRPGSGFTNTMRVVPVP
Pyruvate kinase (Leishmania mexicana), sequence (Q27686 2-499 E452W): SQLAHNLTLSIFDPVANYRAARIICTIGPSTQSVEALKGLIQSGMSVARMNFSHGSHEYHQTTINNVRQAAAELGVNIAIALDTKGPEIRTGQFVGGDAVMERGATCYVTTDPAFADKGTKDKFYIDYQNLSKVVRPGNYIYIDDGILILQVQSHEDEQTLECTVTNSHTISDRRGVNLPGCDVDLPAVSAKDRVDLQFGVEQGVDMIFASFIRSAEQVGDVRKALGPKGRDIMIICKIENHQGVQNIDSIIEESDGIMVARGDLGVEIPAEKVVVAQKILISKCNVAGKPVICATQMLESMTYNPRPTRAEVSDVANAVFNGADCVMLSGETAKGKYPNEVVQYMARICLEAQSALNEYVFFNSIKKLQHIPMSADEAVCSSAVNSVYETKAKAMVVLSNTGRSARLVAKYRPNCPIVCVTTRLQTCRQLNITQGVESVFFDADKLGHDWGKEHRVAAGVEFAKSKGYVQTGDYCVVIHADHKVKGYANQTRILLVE

Cc1ccc(Cl)c(Nc2ccccc2C(=O)O)c1Cl
inactive: outcome [1] | outcome [2] | outcome [3] | Potency [4] | outcome [5]

CC(C)NNC(=O)c1ccncc1
inactive: outcome [1] | outcome [2] | outcome [3] | Potency [4] | outcome [5]

CCN(CC)CC(=O)Nc1c(C)cccc1C
inactive: outcome [1] | outcome [2] | outcome [3] | Potency [4] | outcome [5]

CC1=NS(=O)(=O)c2cc(Cl)ccc2N1
inactive: outcome [1] | outcome [2] | outcome [3] | Potency [4] | outcome [5]

CC(=O)Nc1nnc(S(N)(=O)=O)s1
inactive: outcome [1] | activation [6] 10.9% and -10.2% and -6.49% | outcome [2] | outcome [3] | Potency [4] | outcome [5]

NC(=O)N1c2ccccc2C=Cc2ccccc21
inactive: outcome [1] | activation [6] -7.9% and -9.09% and -6.88% | outcome [2] | outcome [7] | outcome [3] | Potency [4] | outcome [8] | outcome [9] | outcome [10] | outcome [5] | outcome [11] | Potency [12] | Potency [13] | outcome [14] | outcome [15]

O=C(O)CCCCCCCC(=O)O
inactive: outcome [1] | outcome [2] | outcome [3] | Potency [16] | Potency [17] | Potency [4] | outcome [5]

COc1cc(Cc2cnc(N)nc2N)cc(OC)c1OC
inactive: outcome [1] | outcome [2] | outcome [7] | outcome [3] | Potency [17] | Potency [4] | outcome [8] | outcome [9] | outcome [10] | outcome [5] | outcome [11] | Potency [12] | Potency [13] | outcome [14] | outcome [15]

CN(C)CCOC(=O)COc1ccc(Cl)cc1
inactive: outcome [1] | outcome [2] | outcome [3] | Potency [16] | Potency [17] | Potency [4] | outcome [5]
